Only some compounds are listed: those with a hit (about 2.4% of all), similar ones and a draw of the others.
NadD block: NadD (S. aureus) enzyme inhibition; inhibition, % at 20 µM; purified NadD enzyme, colorimetric absorbance read-out; 0.78% of 360,000 active; in the data active = inhibition above about 26%
Rpn11 inh: blocks the human proteasome subunit Rpn11. 0.59% of 360,000 active. human 26S proteasome, Ub4-pepOG fluorescence polarization; 20S core pre-blocked with epoxomicin. inhibition, % at 20 µM. O00487;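 active = inhibition at 20 µM, scaled to each plate's controls, above about 33%, limit read from the data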
PREPL inh: human PREPL enzyme inhibition; 0.68% of 320,000 active; AID 2751; inhibition, % at 5.96 µM; recombinant PREPL, fluorescence polarization activity-based probe; Q4J6C6; in the data active = inhibition above about 43%
PP5 primary: blocks human protein phosphatase 5 activity | inhibition, % at 6.7 µM | 0.18% of 320,000 active | purified PP5c, OMFP substrate fluorescence | AID 1987;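 active = inhibition above the campaign's mean inhibition across all tested compounds plus 3 SD, cut at about 9.5% in these data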
PP1 counter: PP1-alpha (human) inhibition in PP5 counter-screen | 0.9% of 320,000 active | inhibition, % at 6.7 µM | P62136 | AID 2235 | purified PP1alpha, OMFP fluorescence;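 active = inhibition above the mean inhibition of all tested compounds plus 3 SD, computed separately for each screening campaign, cut at about 15% in these data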
Rpn11 confirm: confirmation of human proteasome Rpn11 inhibitors. shares compounds with Rpn11 inh. purified human 26S proteasome, Ub4-pepOG fluorescence polarization; proteasome pretreated with epoxomicin. inhibition, % at 20 µM. 29% of 1,900 active
MMP-2 inh: blocks human MMP-2, flagging nonselective RPN11 hits. recombinant MMP-2, FRET peptide cleavage fluorescence. shares compounds with Rpn11 inh. 4% of 1,900 active. inhibition, % at 20 µM. AID 602330;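 also: human MMP-2 activated beforehand with APMA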
Thrombin FP: blocks bovine thrombin, flagging nonselective RPN11 hits; shares compounds with Rpn11 inh; bovine thrombin cleavage of Ub4-pepOG, fluorescence polarization; inhibition, % at 20 µM; 13% of 1,900 active;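 active = mean inhibition at least 40% at 20 µM, or signal 3 deviations below plate average, so some actives read negative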
Target sequence (P00735 whole entry, looked up): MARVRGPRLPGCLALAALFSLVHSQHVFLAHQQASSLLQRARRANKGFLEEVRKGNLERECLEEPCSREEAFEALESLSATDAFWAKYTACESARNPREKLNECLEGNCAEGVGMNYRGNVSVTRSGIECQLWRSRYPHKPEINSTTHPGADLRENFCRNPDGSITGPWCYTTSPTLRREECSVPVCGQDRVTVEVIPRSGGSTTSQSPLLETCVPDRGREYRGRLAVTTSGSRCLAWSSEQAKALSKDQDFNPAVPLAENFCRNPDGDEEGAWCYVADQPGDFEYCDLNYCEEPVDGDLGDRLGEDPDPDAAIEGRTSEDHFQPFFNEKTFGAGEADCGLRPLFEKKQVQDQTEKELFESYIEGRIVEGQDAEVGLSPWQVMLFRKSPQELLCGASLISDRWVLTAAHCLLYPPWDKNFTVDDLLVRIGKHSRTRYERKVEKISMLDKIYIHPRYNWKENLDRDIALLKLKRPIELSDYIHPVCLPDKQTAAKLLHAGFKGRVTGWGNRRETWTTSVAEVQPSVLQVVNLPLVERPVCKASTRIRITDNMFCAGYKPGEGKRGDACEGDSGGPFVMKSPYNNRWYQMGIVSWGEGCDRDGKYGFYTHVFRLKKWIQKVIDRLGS
Each line names hits and unclear results; the compound was inactive in the other large screens (follow-up assays come after a bar, where shown). Rule as the data show it, unless noted: active = inhibition above about 40%; inactive = the rest.

O=c1[nH]c2ccccc2n1C1CCN(C(c2nnnn2C2CCCCC2)C2CC2)CC1 (centres undefined)	none (no result: PREPL inh, PP5 primary, PP1 counter)
NS(=O)(=O)c1ccc(N=Cc2c(O)n(C3CCCCC3)c(=O)n(C3CCCCC3)c2=O)cc1	Rpn11 inh 72.3 | Rpn11 confirm inactive | MMP-2 inh inactive | Thrombin FP inactive
COc1ccccc1-n1c(O)c(/C=C2\C=Nc3ccccc32)c(=O)[nH]c1=O	Rpn11 inh 47.8 | Rpn11 confirm inactive | MMP-2 inh inactive | Thrombin FP inactive
O=C1NC(=O)N(c2ccc(Cl)cc2)C(=O)/C1=C\c1ccc(Sc2nc3ccccc3[nH]2)o1	NadD block 55.5, Rpn11 inh 52.4 | Rpn11 confirm 73.5 | MMP-2 inh inactive | Thrombin FP 48.7
CCN(CC)CCOC(=O)c1ccc(N=Cc2c(O)[nH]c(=O)[nH]c2=O)cc1	Rpn11 inh 99.4 | Rpn11 confirm 104.3 | MMP-2 inh inactive | Thrombin FP 73.5
CN(C)c1ccc(/C=C/C=C2/C(=O)NC(=O)N(c3ccccc3)C2=O)cc1	Rpn11 inh 95.1 (no result: PREPL inh, PP5 primary, PP1 counter) | Rpn11 confirm 65.0 | MMP-2 inh inactive | Thrombin FP inactive
O=C1NC(=O)N(c2ccccc2)C(=O)/C1=C/C=C/c1ccco1	Rpn11 inh 51.7 | Rpn11 confirm inactive | MMP-2 inh inactive | Thrombin FP inactive
CN(C)CCCN=Cc1c(O)n(CCc2ccccc2)c(=O)[nH]c1=O	Rpn11 inh 40.6 | Rpn11 confirm 78.6 | MMP-2 inh inactive | Thrombin FP 62.3
CCn1c(O)c(C=Nc2ccc(S(N)(=O)=O)cc2)c(=O)n(CC)c1=S	none (not shown: Rpn11 inh)
CN1C(=O)C(=Cc2ccc(Sc3ccccc3)o2)C(=O)N(C)C1=O	Rpn11 inh 62.7 | Rpn11 confirm inactive | MMP-2 inh inactive | Thrombin FP inactive
O=C(N/N=C/c1c(O)n(CCC2=CCCCC2)c(=O)[nH]c1=O)c1ccccc1	none
CCC(C)N1C(=O)/C(=C\c2ccc(N3CCCCCC3)cc2)C(=O)NC1=S (centres undefined)	Rpn11 inh 59.9 | Rpn11 confirm inactive | MMP-2 inh inactive | Thrombin FP inactive
COC1/C=C/C=C(\C)Cc2cc(O)c(Cl)c(c2)N(C)C(=O)CC(OC(=O)C(C)C)C2(C)OC2C(C)C2CC1(O)NC(=O)O2 (centres undefined)	none (no result: PREPL inh, PP5 primary, PP1 counter)
CC1(C)C(C(=O)N2CCN(c3ccc(Cl)cc3)CC2)C1(C)C	Rpn11 inh 49.0 | Rpn11 confirm inactive | MMP-2 inh inactive | Thrombin FP inactive
COc1ccc(N2C(=O)/C(=C/c3ccc(C)o3)C(=O)NC2=S)cc1	Rpn11 inh 70.8 (no result: PREPL inh, PP5 primary, PP1 counter) | Rpn11 confirm 61.1 | MMP-2 inh 55.7 | Thrombin FP 62.7
CCC(C)N1CCN(C(=O)COc2ccc3ccccc3c2)CC1 (centres undefined)	Rpn11 inh 78.6 | Rpn11 confirm inactive | MMP-2 inh inactive | Thrombin FP inactive
Cc1ccccc1C(=O)N1Cc2ccccc2-n2nncc2C1	none (no result: PREPL inh, PP5 primary, PP1 counter)
COc1ccc(OC)c(-n2c(O)c(/C=C3\C=Nc4ccccc43)c(=O)[nH]c2=O)c1	none
CCOc1ccc(-n2c(O)c(/C=C3\C=Nc4ccccc43)c(=O)[nH]c2=O)cc1	none
Cc1c2cnn(CC(=O)N3CCC4(CC3)OCCO4)c(=O)c2c(C)n1Cc1ccccc1Cl	none
COC(=O)c1ccccc1N=Cc1c(O)[nH]c(=O)[nH]c1=O	none
Cn1c(O)c(/C=N/NC(=O)c2ccncc2)c(=O)[nH]c1=S	none
C=CCOC(=O)C1=C(C)OC(N)=C(C#N)C12C(=O)N(CN1CCOCC1)c1ccccc12 (centres undefined)	none
CCOP(=O)(OCC)C(NC(=O)CC(C)C)C(Cl)(Cl)Cl (centres undefined)	none
Cn1c(O)c(/C=N/NC(=O)c2ccncc2)c(=O)n(C)c1=S	Rpn11 inh 96.2 | Rpn11 confirm inactive | MMP-2 inh inactive | Thrombin FP inactive
O=C(N/N=C/c1c(O)n(CCC2=CCCCC2)c(=S)[nH]c1=O)c1ccccc1	Rpn11 inh 47.6 | Rpn11 confirm 76.0 | MMP-2 inh inactive | Thrombin FP inactive
Cn1c(=O)c2c(nc(N/N=C/c3c(O)n(C4CCCCC4)c(=S)[nH]c3=O)n2C)n(C)c1=O	Rpn11 inh 41.8 | Rpn11 confirm inactive | MMP-2 inh inactive | Thrombin FP inactive
COC(=O)C1=C(c2ccc3ccccc3c2)C[C@@H]2CC[C@H]1N2C(=O)NC1CC1	none
Cc1cccc(N2C(=O)NC(=O)/C(=C\C=C\c3ccco3)C2=O)c1	none
O=C1NC(=O)N(Cc2ccccc2)C(=O)/C1=C\C=C\c1ccco1	Rpn11 inh 50.4 | Rpn11 confirm inactive | MMP-2 inh inactive | Thrombin FP inactive
CC(=O)OC1(c2ccccc2)CCN(C2CCCCC2)CC1C (centres undefined)	none
CN(C)CCCN=Cc1c(O)n(CCc2ccc(F)cc2)c(=O)[nH]c1=O	none
Cc1ccc(/C=C2/C(=O)NC(=O)N(Cc3ccc(F)cc3)C2=O)o1	none (no result: NadD block, Rpn11 inh)
O=C1CN=C(c2ccccc2)c2cc(Br)ccc2N1	none
COc1ccc(OC)c(-n2c(O)c(C=Nc3c(C)n(C)n(-c4ccccc4)c3=O)c(=O)[nH]c2=S)c1	Rpn11 inh 66.3 | Rpn11 confirm 40.7 | MMP-2 inh inactive | Thrombin FP inactive
C=CCn1c(O)c(/C=C2\C=Nc3ccccc32)c(=O)[nH]c1=O	Rpn11 inh 60.3 | Rpn11 confirm inactive | MMP-2 inh inactive | Thrombin FP inactive
Cc1ccc(N2C(=O)/C(=C/c3ccc(CN(CCC#N)S(C)(=O)=O)o3)C(=O)NC2=S)cc1C	none (no result: NadD block, Rpn11 inh)
Cc1ccc(N2C(=O)NC(=O)/C(=C\C=C\c3ccco3)C2=O)cc1	none
Cc1cccc(N2C(=O)/C(=C/c3ccc(CN(CCC#N)S(C)(=O)=O)o3)C(=O)NC2=S)c1	Rpn11 inh 41.8 | Rpn11 confirm 73.0 | MMP-2 inh 46.0 | Thrombin FP 125.3
CCN(CC)c1ccc(N=Cc2c(O)n(-c3cc(OC)ccc3OC)c(=O)[nH]c2=O)cc1	Rpn11 inh 40.4 | Rpn11 confirm 46.5 | MMP-2 inh inactive | Thrombin FP 41.8
COc1ccc(-n2c(/C=C/c3ccc(O)c(O)c3)nc3ccccc3c2=O)cc1	Rpn11 inh 120.0 | Rpn11 confirm 71.8 | MMP-2 inh inactive | Thrombin FP 52.7
Cc1ccccc1OP(=O)(Oc1ccccc1C)N1CCOCC1	none (no result: PREPL inh, PP5 primary, PP1 counter)
Cc1cc(/C=C2\C(=O)NC(=O)N(c3ccc(Cl)cc3)C2=O)c(C)n1-c1sc2c(c1C#N)CCCC2	NadD block 46.7, Rpn11 inh 50.4 | Rpn11 confirm inactive | MMP-2 inh inactive | Thrombin FP inactive
CCOc1ccc(N2C(=O)/C(=C/c3ccc(C)o3)C(=O)NC2=S)cc1	Rpn11 inh 77.3 | Rpn11 confirm inactive | MMP-2 inh 56.5 | Thrombin FP inactive
NNCc1ccccc1	none (no result: PREPL inh, PP5 primary, PP1 counter)
